# The list is not random: actives were taken first. Their share in the collection is about 21%.
# Shiga toxin inh: inhibitors of Shiga toxin in Vero cells; inhibition, % at 38.7 µM; actives 9.2% (n = 290,000); Vero cells, Shiga toxin protein synthesis inhibition reporter; in the data active = inhibition mostly above about 28%, no sharp cut-off; inactive = mostly below about 43%; note: 0% is about no effect
# Sm TGR inh: inhibitors of Schistosoma mansoni thioredoxin glutathione reductase. actives 3% (n = 360,000). purified TGR, DTNB reduction, TNB absorbance 405 nm. Potency, µM (top dose mostly 114 µM), inactives show at the top dose activity change, negative = inhibition, actives largely listed as inhibitors. Q962Y6; note: potency is the fitted concentration of half-maximal effect; % is set by controls: 0 for no effect and ±100 for the full control effect; nearly all actives have a fitted effect of over 60% in size
#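 First, TGR (20 nM dispensed) and NADPH were mixed with compound. Second, a 15 min room-temperature incubation followed. Third, further NADPH and then DTNB were added to start the reaction. Finally, TNB absorbance was monitored kinetically.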
# NS1 inh: blocks influenza NS1 protein function; AID 2326; Potency, µM (top dose mostly 46.1 µM), for the others: top-dose activity, positive = more growth; actives 0.4% (n = 270,000); calls by dose curve; note: potency is the fitted concentration of half-maximal effect; actives are rising curves; nearly all actives have a fitted effect of over 50% in size
#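 In this qHTS, NS1 from influenza A is expressed in budding yeast, where it slows growth. Cells are switched from glucose to 2% galactose medium (pH 6.0, -URA), treated with compound, and growth recovery is read at OD600.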
# Pf growth 48h: P. falciparum growth inhibition at 48 hours (one generation); P. falciparum luciferase growth in erythrocytes, 48 h; Potency, µM (titrated, usually from 28.7 µM), without a hit: top-dose activity change, negative = inhibition, usual class: inhibitors; actives 5.9% (n = 310,000); AID 504832; note: potency is the fitted concentration of half-maximal effect; % is set by controls: 0 for no effect and ±100 for the full control effect
#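 Growth was read as firefly luciferase luminescence after a 48 h, 37 C, 5% CO2 exposure of compounds to reporter-bearing P. falciparum cultures (0.1% parasitemia, 2% hematocrit final) in Albumax-supplemented RPMI 1640.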
# Cycloheximide cs: counter-screen hit for Shiga toxin inhibitors, cycloheximide; cell reporter, cycloheximide protein synthesis inhibition counterscreen; max response, %; actives 12% (n = 300,000); in the data active = max response mostly above about 13%, no sharp cut-off; inactive = mostly below about 14%; note: read at 38.3 µM for the half of the compounds with a filed dose; 0% is about no effect
# Pf growth 96h: P. falciparum growth inhibition at 96 hour, primary screen for plastid delayed-death inhibitors; actives 6.9% (n = 320,000); P. falciparum luciferase reporter growth, 96 h; Potency, µM (doses to about 28.7 µM), for the others: top-dose activity change, negative = inhibition, actives largely listed as inhibitors; note: potency is the fitted concentration of half-maximal effect; % is set by controls: 0 for no effect and ±100 for the full control effect
#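 Infected RBCs, 2% Hct / 0.05% parasitemia final; luciferase-reporter P. falciparum; cpd 96 h, 37 C, 5% CO2; luciferase detection reagent; luminescence.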
# An asterisk follows results filed as active; ? = inconclusive; nt = no result shown; [ ] = dose if it differs, or a comment. Unless noted, calls come from the whole dose curve; as a rule, active = well fitted curve in the direction sought with a large enough effect; inconclusive = small, poorly fitted or top-dose-only effect, or another doubt; inactive = no such curve, though single readings can be large; an effect the other way counts as inactive or inconclusive.
SMILES,Shiga toxin inh,Sm TGR inh,NS1 inh,Pf growth 48h,Cycloheximide cs,Pf growth 96h
COc1ccc(C2=Nn3c(nnc3-c3cc(OC)cc(OC)c3)SC2)cc1,7,nt,nt,nt,9,nt
Cc1ccc(NC(=S)N2CCC(c3ccc(C)cc3)C2)cc1 (stereo unspecified),98*,3%,nt,51%,46*,2%
Nc1ccc(C(=O)C(=O)c2ccc(N)cc2)cc1,2,-3%,-1%,0%,6,39%
Nc1nc(CN2CCN(c3ccccc3)CC2)nc(Nc2ccc(Cl)cc2)n1,-19,3%,-4%,?,8,5%
Cc1cc2oc(=O)cc(CN3CCOCC3)c2c(C)c1Cl,9,-1%,-34%,-4%,-5,1%
CC(Sc1nnc2ccccn12)C(=O)Nc1ccc2c(c1)OCCO2 (stereo unspecified),85*,5%,nt,36%,21*,33%
CCSc1nnc(COc2ccccc2)n1CC,-2,-3%,-1%,-2%,-3,19%
COc1cc(-c2noc(-c3ccco3)n2)cc(OC)c1OC,80*,-5%,-11%,-14%,18*,-6%
N/C(CN1CCCC1=O)=N\O,-18,-3%[11.4 µM],6%,nt,-6,-5%
CC1CC(C)CN(C(=O)Nc2ccc(Br)cc2)C1 (stereo unspecified),28,nt,-9%,27%,15,?
CSc1nsc(SCC(=O)Nc2ccc(C(C)=O)cc2)n1,72*,8%,-6%,nt,47*,-45%
COc1ccc(N2CCN(S(=O)(=O)c3ccc4c(c3)CCCN4C(C)=O)CC2)cc1,nt,5%,nt,nt,nt,nt
CC(C)CN(C(=O)CSc1n[nH]c(-c2cccs2)n1)C1CCS(=O)(=O)C1 (stereo unspecified),nt,-13%,nt,-1%,nt,?
CCN(CC)CCNC(=O)Cn1cnc2sc(C)c(S(=O)(=O)N3CCC(C)CC3)c2c1=O,8,1%,1%,-4%,-2,?
Nc1ccccc1N=c1ssnc1Cl,55*,-5%,nt,?,19,-59%
Cc1ccc2c(c1)CCCN2C(=O)Nc1ccc2c(c1)OCO2,30*,-33%,-54%,3%,46*,?
O=C(/C(=N/N=C/c1ccc(O)c(O)c1)c1ccccc1)c1ccccc1,10,-1%,-7%,?,0,?
Nc1cc(OC(=O)c2ccco2)nn1S(=O)(=O)c1ccc(F)cc1,-17,32µM*,-21%,20%,-3,nt
CCOC(=O)/C=C/C(=O)OCC(=O)Nc1ccc(C)cc1,15,13µM*,nt,-6%,16,-17%
CC[C@H](C)Cc1cn([C@@H](CCCCN)C(=O)NCCCCCCCCCCC(=O)N2CCNCC2)nn1,nt,-16%,nt,12µM*,nt,?
CC(C)C(NC(=O)Cc1ccccc1[N+](=O)[O-])C(C)C,-5,-2%,-2%,-3%,-1,12µM*
Cc1cccc(NC(=O)[C@@H](NC(=O)N2C[C@H]3C[C@@H](C2)c2cccc(=O)n2C3)C(C)C)c1,-4,-10%,22%,18%,2,5.2µM*
Cc1ccc(CSCC(=O)NN=C2CCN(C)CC2)cc1,-35,-5%,11%,4%,-4,319%
Nc1nc(Cl)cc(NCCO)n1,nt,nt,-4%,nt,nt,nt
COc1ccc(CNC(=O)CN2C(=O)CCCc3ccccc32)cc1,nt,4%,nt,nt,nt,nt
Cc1ccc(C2=NN3C(C(=O)c4ccccc4)Oc4ccccc4C3C2)cc1 (stereo unspecified),86*,3%,-13%,-96%,34*,?
N/C(=N\OC(=O)C12CC3CC(CC(C3)C1)C2)c1ccccn1,43*,2%,-22%,?,41*,-27%
COc1ccc(NC(=O)c2sc(SC)nc2N)cc1,48,16%[11.4 µM],-10%,nt,39*,81%
Cc1ccccc1N/C(SCc1ccc(Cl)cc1)=C(/C#N)C(=O)NCc1ccco1,112*,8%,7%,?,41*,?
CN1CCN(C2=Nc3ccccc3Sc3ccc(Cl)cc32)CC1,nt,nt,nt,?,nt,-28%
